Assay outcomes as filed in PubChem BioAssay.
Tau fibril ThT – qHTS for Inhibitors of Tau Fibril Formation, Thioflavin T Binding | Microtubule-associated protein tau (Homo sapiens), P10636 | recombinant tau K18 P301L, heparin-induced fibrillization, ThT fluorescence | Potency, µM (series often up to 57.4 µM), without a hit: at the top dose activity, negative = inhibition, most hits filed as inhibitors | 270,000 tested, 2.1% active; further: nearly all actives have a fitted effect of over 55% in size
Target sequence (P10636 561-689 P618L limits assumed): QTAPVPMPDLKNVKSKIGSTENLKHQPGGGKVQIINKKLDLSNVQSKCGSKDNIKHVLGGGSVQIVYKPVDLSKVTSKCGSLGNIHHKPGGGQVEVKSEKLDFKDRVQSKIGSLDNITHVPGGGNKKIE
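Fibril formation assay: tau K18 P301L at 15 uM with trace Alexa 594 label, heparin inducer 20 uM, pH 7 sodium acetate buffer, 37 C for 6 hr; endpoint ThT signal.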
Sfp PPTase inh – qHTS Assay for Inhibitors of Bacillus subtilis Sfp phosphopantetheinyl transferase (PPTase); 4'-phosphopantetheinyl transferase ffp (Bacillus subtilis), Q9F4F7; Biochemical Sfp PPTase activity, qHTS; Potency, µM, for the others: largest response in the series, negative = inhibition, usual class: inhibitors; 310,000 tested, 3.5% active; AID 1490, 2009;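 further: the enzyme is Sfp with the accession as filed and its product quenches rhodamine fluorescence; 0% = enzyme reaction without inhibitor and -100% = no enzyme wells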
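Buffer: 50 mM Hepes-Na pH 7.6, 10 mM MgCl2, 0.01% Nonidet P-40, 0.01% BSA. Enzyme 15 nM, pre-exposed to compound 15 min; substrates then added and fluorescence change tracked over 30 min.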
PLK1 PBD block – qHTS for Inhibitors of PLK1-PDB (polo-like kinase 1 - polo-box domain): Primary Screen. Plk1 PBD binding of FITC phosphopeptide, fluorescence polarization. Potency, µM, inactives show max response, negative = inhibition, most hits filed as inhibitors. AID 720504, 2013. Serine/threonine-protein kinase PLK1 (Homo sapiens), P53350. 360,000 tested, 2.8% active; further: series mostly up to about 57 µM; nearly all actives have a fitted effect of over 65% in size
Tau fibril FP – qHTS for Inhibitors of Tau Fibril Formation, Fluorescence Polarization; Microtubule-associated protein tau (Homo sapiens), P10636; K18 P301L tau heparin fibrillization, Alexa594 FP, 6 h; Potency, µM (top dose mostly 57.7 µM), inactives show at the highest dose activity, negative = inhibition, actives largely listed as inhibitors; 280,000 tested, 0.39% active; AID 1468, 2008; further: nearly all actives have a fitted effect of over 55% in size
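K18 P301L tau (15 uM unlabeled/0.24 uM Alexa 594-labeled, final) + compound + heparin 20 uM final; 100 mM NaOAc pH 7; 6 hr 37 C; ThT 30 uM final added, 1 hr RT; FP ex 555/em 632 nm.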
Tau fluor counter – Counterscreen qHTS for Inhibitors of Tau Fibril Formation, Fluorescence Polarization | Potency, µM (highest dose often 57.7 µM), inactives show top-dose activity change, negative = decrease | tau K18 P301L (four-repeat tau fragment) Alexa594 fluorescence, heparin fibrillization | 280,000 tested, 0.93% active; further: nearly all actives have a fitted effect of over 55% in size
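Human K18 P301L tau (15 uM unlabeled plus 0.24 uM Alexa 594-labeled, final) in 100 mM sodium acetate pH 7 was mixed with compound and 20 uM heparin and incubated 6 hr at 37 C.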
VDR inhibitor – Inhibitors of the vitamin D receptor (VDR): qHTS | 400,000 tested, 0.93% active | VDR-SRC2-3 peptide fluorescence polarization, 2 h | Potency, µM, without a hit: max response, negative = inhibition, most hits filed as inhibitors | Vitamin D3 receptor (Homo sapiens), P11473
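After 23 nl compound addition and a short centrifugation, plates sat for 2 hours at ambient temperature; polarization of fluorescence then indicated loss of VDR binding to peptide SRC2-3.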
Starred values were filed as active, the others as inactive; ? = inconclusive; . = no result shown; [ ] = another dose, or the depositor's remark. Compounds with a hit are over-represented: about 6% of the library has one in this group of screens. The call rests on the fitted dose curve; in most records, active means well fitted curve in the direction sought with a large enough effect; inconclusive means small, poorly fitted or top-dose-only effect, or another doubt; inactive means no such curve, though single readings can be large; an effect the other way counts as inactive or inconclusive. Unless noted, on the % scale 0 is the no-effect control and ±100 the full control effect; potency means the concentration at half of the fitted maximal effect.

SMILES | Tau fibril ThT | Sfp PPTase inh | PLK1 PBD block | Tau fibril FP | Tau fluor counter | VDR inhibitor
Cn1c(SCC(=O)NC2CC2)nnc1-c1cccs1 | . | 0% | 0% | . | . | -7%
CCOC(=O)COc1ccc(Br)cc1/C=C1\SC(N)=NC1=O | . | -19% | -17% | . | . | -9%
Cc1cccc(N2CCN(c3ncnc4onc(-c5ccc(F)cc5)c34)CC2C)c1 (stereo not drawn) | -7% | . | . | 8% | -18% | 6%
CC(Cc1cccs1)NC(=O)Nc1ccc(Cl)c(Cl)c1 (stereo not drawn) | -4% | 19% | -9% | 25µM* | ? | -13%
Cn1c(/C(C#N)=C/c2ccccc2Br)nc2ccccc21 | ? | . | . | 6% | -1% | ?
O[C@H]1CN(CC2CCCCC2)[C@@H](c2ccc(Cl)cc2)C[C@@H]1n1cc(C2CC2)nn1 | . | . | -2% | . | . | .
COc1ccc(Cl)cc1Nc1cc(C)nc2nc(-c3ccccc3C)nn12 | 1% | . | . | -2% | -4% | 8%
COC(=O)c1cc(S(=O)(=O)NCc2ccc3c(c2)OCO3)cn1C | . | 6% | -10% | . | . | -3%
CCOc1cc(/C=N\NC(=O)CN2CCOCC2)ccc1OCc1ccc(F)cc1 | 0% | 19% | -7% | 1% | 9% | 2%
CC(=O)Nc1ccc(S(=O)(=O)NCC(=O)NNC(=O)COc2ccccc2Cl)cc1 | . | . | 19µM* | . | . | -27%
COc1cc(NC(=O)c2ccc(Cl)cc2)c(OC)cc1NC(=O)CN1CCCCC1 | ? | 8% | 30µM* | 3% | -25% | -24%
CS(=O)c1ccccc1-c1nc(-c2cccc(Cl)c2)no1 (stereo not drawn) | -5% | -3% | 27µM* | -1% | -10% | -9%
N=c1n(Cc2ccccc2)c2ccccc2n1CC(O)COc1ccc(Cl)cc1Cl (stereo not drawn) | 10% | 18µM* | ? | -10% | -6% | 6%
Cc1ccc(NC(CC(=O)c2ccccc2)c2ccc(F)cc2)cc1 (stereo not drawn) | -33% | 10% | 0% | 6% | ? | -1%
COCCNC(=O)C/C(C)=N/NC(=O)C(=O)NC1CCCCC1 | -10% | -13% | 24µM* | -5% | -8% | 4%
CC1(C)CC(=O)C=C(c2cccc(Br)c2)C1 | . | . | 27µM* | . | . | ?
COCCNc1nc(-c2ccc(C(=O)N(C)C)cc2)nc2ccccc12 | . | 6% | . | . | . | 23%
CN(C(=O)CSc1nc2ccccc2[nH]1)c1ccc(F)cc1 | -6% | . | . | -9% | -8% | -17%
CCOc1ccc(C2C(C(=O)C3CC3)N3C=C(C#N)C=CC3C2(C#N)C#N)cc1 (stereo not drawn) | 16µM* | ? | . | ? | -24% | .
O=C(NCCNc1ccc([N+](=O)[O-])cc1)c1ccc(Cl)cc1 | 8.9µM* | -7% | -8% | -1% | -29% | -7%
COc1ccc(/C=C/C(=O)Nc2ccc3nc(N4CCCCC4)cc(C)c3c2)cc1OC | 2.8µM* | . | . | ? | 7.9µM*[quencher] | 11%
CCCNC(=O)NNC(=O)c1ccc(F)cc1 | 1% | 20% | 24µM* | 5% | 5% | ?
Cc1occc1C(=O)Nc1cccc([N+](=O)[O-])c1 | -4% | 8% | -19% | 8% | -6% | 22µM*
O=[N+]([O-])c1ccc(NN=Cc2ccccc2O)nc1 | . | . | 8% | . | . | -1%
Cc1ccc2c(c1)C1C=CCC1C(C(=O)O)N2 (stereo not drawn) | 14µM* | ? | . | ? | ? | .
